Measurements taken from ChEMBL document CHEMBL3988442, “University of Dundee, Small-Polar-MMV Screening Library” (2021).
For some of these results: Potency and affinity values are given separately.

Experiments:
Design in all cases: scale not given: direction of the effect not stated beside the values
[1] = target: Protein translocase subunit SecA (Escherichia coli (strain K12)) (UniProt P10408); experiment: Assay to Identify E. coli SecA ATPase Inhibitors; type: functional; conditions: 30 µM
[2] = target: T1, Ubiquitin-activating enzyme e1, putative (Leishmania donovani (strain BPK282A1)) (UniProt E9BSI1); experiment: Leishmania donovani Ubiquitin Activating Enzyme (LdE1); type: functional; conditions: 30 µM
T1 sequence (whole entry): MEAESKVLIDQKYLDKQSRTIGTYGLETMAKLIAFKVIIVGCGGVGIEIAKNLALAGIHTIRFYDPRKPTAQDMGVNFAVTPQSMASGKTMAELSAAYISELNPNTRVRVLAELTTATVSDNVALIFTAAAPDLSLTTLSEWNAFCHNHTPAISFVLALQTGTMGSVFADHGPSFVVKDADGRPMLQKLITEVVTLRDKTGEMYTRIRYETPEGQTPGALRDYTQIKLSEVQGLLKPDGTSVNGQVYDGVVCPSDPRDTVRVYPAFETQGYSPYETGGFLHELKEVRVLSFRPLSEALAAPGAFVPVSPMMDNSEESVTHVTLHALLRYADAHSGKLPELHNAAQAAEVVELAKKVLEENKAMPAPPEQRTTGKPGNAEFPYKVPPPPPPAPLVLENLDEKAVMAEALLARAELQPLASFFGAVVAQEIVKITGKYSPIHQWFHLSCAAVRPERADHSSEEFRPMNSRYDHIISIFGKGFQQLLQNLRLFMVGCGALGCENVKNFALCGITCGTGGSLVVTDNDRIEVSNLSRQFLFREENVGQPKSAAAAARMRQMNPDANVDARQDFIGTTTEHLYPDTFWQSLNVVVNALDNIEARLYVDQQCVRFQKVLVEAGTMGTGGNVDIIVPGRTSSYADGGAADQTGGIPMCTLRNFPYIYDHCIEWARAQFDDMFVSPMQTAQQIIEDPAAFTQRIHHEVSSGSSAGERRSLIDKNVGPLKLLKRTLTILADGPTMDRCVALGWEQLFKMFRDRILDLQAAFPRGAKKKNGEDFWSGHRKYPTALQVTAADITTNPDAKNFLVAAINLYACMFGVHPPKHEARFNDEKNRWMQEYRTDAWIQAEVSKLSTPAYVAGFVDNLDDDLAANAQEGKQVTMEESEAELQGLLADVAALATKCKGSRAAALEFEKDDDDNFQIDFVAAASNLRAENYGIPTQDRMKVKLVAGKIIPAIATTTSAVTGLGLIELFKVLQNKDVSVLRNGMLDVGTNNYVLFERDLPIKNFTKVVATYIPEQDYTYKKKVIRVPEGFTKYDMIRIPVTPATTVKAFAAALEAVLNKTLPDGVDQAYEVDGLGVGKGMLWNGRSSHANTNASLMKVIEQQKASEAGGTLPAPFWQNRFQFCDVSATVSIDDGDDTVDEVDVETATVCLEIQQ

[3] = target: AMP-activated protein kinase, AMPK (Homo sapiens) (UniProt P54646+O43741+P54619+Q9UGJ0+Q9Y478+Q13131+Q9UGI9); experiment: AMP-dependent Kinase enzyme assay. An in vitro enzyme assay that detects ADP turnover that is directly proportional to AMPK activity. This uses naive AMPK that is activated during the assay with MK-8722; type: functional; conditions: 30 µM
[4] = target: Sialic acid-binding Ig-like lectin 9 (Homo sapiens) (UniProt Q9Y336); experiment: Hs-Siglec9 ALPHAscreen SOP 20170721; conditions: 10 µM
Sequence of Sialic acid-binding Ig-like lectin 9 (Homo sapiens) (Q9Y336 whole entry): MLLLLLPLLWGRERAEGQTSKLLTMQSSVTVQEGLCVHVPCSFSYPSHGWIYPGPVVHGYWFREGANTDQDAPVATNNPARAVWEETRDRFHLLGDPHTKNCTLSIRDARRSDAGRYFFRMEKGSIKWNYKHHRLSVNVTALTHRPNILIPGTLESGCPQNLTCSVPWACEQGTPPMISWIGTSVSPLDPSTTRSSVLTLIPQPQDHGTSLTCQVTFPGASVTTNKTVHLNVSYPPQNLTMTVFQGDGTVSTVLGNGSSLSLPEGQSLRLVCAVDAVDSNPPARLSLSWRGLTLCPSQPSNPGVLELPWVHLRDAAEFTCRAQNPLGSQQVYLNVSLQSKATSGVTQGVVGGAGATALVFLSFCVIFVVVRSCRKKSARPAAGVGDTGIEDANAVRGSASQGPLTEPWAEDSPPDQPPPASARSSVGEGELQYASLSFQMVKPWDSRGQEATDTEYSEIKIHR

Trypanosoma cruzi = experiment: Trypanosoma cruzi phosphomannomutase and mannose-1-phosphate guanylyltransferase assay; type: functional; conditions: 10 µM
[5] = target: T2, Arginase-2, mitochondrial (Homo sapiens) (UniProt P78540); experiment: in vitro enzyme assay to detect the production of urea directly proportional to the activity of Arginase II; type: functional; conditions: 33.3 µM; note: in the data most compounds retested in dose-response had high values
T2 sequence (whole entry): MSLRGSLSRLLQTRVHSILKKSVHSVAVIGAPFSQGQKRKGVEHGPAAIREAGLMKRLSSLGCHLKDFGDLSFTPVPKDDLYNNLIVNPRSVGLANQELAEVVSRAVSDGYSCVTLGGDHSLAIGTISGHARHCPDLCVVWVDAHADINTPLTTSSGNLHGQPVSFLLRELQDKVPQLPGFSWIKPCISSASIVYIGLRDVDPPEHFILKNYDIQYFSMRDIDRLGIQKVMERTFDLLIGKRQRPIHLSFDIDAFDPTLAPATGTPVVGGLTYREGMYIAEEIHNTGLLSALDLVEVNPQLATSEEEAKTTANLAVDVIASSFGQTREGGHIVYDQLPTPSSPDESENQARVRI

[6] = target: T3, Proteasome subunit beta (Trypanosoma cruzi) (UniProt O96673); experiment: Trypanosoma cruzi proteasome chymotrypsin-like activity (TcProtChymo) assay.; note: in the data most compounds retested in dose-response had high values; type: functional; conditions: 9.37 µM
T3 sequence (whole entry): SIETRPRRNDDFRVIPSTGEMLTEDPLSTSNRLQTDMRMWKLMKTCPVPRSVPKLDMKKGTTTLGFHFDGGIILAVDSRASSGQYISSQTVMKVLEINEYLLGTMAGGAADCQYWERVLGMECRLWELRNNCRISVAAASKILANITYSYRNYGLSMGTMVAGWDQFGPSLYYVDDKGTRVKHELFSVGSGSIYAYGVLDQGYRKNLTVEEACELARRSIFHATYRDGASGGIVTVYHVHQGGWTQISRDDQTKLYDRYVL

Homo sapiens = species on record: Homo sapiens; experiment: To identify inhibition of the IFN signalling (Jak-Stat) pathway via expression of an eGFP reporter gene under the control of an IFN-stimulated response element (ISRE) containing MxA promoter.; type: functional; conditions: 30 µM
[7] = target: T4, Tyrosyl-tRNA synthetase, putative (Trypanosoma cruzi (strain CL Brener)) (UniProt Q4DSP6); experiment: Trypanosoma cruzi tyrosyl tRNA synthetase (TcYRS) _High Tyrosine SOP; type: functional; conditions: 30 µM; note: in the data most compounds retested in dose-response had high values
T4 sequence (whole entry): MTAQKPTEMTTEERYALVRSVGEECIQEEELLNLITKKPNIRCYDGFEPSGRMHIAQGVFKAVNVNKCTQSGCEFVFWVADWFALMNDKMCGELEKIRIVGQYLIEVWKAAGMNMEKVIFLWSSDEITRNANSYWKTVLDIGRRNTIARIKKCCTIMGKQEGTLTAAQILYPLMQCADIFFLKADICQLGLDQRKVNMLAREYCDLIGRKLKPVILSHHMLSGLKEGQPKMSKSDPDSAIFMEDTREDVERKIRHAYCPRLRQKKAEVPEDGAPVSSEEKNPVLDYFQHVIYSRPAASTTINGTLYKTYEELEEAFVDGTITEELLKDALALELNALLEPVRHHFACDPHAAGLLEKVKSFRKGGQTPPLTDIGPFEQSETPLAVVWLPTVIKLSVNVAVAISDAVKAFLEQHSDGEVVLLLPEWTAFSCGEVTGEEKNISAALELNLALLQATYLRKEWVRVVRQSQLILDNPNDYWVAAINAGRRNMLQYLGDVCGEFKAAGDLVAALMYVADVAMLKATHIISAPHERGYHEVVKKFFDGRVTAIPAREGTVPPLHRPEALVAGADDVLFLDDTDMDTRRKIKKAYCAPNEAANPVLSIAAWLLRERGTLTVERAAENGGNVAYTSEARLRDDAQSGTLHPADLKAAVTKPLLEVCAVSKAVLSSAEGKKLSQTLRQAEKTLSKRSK

[8] = target: T4, Tyrosyl-tRNA synthetase, putative (Trypanosoma cruzi (strain CL Brener)); experiment: Trypanosoma cruzi tyrosyl tRNA synthetase (TcYRS) SOP; type: functional; conditions: 30 µM
[9] = target: Chromo domain-containing protein 1 (Saccharomyces cerevisiae (strain ATCC 204508 / S288c) (Baker's yeast)) (UniProt P32657); experiment: ScCHD-1 Enzyme Inhibition Assay; type: functional; conditions: 30 µM; note: in the data most compounds retested in dose-response had high values
Sequence of Chromo domain-containing protein 1 (Saccharomyces cerevisiae (strain ATCC 204508 / S288c) (Baker's yeast)) (P32657 whole entry, the tested form may be a part): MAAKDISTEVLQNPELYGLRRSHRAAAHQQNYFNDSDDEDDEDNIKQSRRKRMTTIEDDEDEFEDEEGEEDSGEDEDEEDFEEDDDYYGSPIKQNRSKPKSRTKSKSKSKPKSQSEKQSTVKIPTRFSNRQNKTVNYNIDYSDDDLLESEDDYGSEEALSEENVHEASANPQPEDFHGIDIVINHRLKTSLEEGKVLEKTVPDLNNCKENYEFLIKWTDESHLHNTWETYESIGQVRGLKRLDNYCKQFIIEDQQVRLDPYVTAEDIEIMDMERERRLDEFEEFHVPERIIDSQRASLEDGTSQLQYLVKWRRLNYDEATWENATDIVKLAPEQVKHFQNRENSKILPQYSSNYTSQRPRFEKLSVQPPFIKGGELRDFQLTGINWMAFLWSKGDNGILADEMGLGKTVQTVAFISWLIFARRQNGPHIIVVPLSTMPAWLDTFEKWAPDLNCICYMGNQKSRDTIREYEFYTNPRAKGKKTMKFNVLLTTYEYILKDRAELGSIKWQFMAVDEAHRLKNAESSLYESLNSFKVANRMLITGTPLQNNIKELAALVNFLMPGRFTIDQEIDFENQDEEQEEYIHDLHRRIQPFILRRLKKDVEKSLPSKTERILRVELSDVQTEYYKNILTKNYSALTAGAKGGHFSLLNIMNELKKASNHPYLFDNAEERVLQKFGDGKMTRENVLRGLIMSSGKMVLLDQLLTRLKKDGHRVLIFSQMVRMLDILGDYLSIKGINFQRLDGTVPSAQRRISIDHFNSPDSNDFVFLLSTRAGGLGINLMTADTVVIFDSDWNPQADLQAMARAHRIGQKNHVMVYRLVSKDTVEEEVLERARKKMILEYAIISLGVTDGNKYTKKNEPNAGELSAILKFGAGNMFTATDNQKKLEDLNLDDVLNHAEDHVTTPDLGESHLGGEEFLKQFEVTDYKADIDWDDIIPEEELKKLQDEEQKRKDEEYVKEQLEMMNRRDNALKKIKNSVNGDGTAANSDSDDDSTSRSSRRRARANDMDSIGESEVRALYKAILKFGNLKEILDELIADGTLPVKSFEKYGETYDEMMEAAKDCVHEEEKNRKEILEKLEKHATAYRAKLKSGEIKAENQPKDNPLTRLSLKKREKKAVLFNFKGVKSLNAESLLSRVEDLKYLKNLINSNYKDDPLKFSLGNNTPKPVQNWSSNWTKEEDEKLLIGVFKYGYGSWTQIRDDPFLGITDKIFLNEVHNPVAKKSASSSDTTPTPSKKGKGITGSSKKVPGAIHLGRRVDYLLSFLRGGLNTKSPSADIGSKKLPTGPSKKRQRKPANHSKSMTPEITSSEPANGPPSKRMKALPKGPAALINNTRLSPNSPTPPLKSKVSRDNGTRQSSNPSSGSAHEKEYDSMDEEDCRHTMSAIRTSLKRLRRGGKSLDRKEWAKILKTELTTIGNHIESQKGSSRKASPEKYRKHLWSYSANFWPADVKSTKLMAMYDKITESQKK

Sequence of Protein translocase subunit SecA (Escherichia coli (strain K12)) (P10408 whole entry): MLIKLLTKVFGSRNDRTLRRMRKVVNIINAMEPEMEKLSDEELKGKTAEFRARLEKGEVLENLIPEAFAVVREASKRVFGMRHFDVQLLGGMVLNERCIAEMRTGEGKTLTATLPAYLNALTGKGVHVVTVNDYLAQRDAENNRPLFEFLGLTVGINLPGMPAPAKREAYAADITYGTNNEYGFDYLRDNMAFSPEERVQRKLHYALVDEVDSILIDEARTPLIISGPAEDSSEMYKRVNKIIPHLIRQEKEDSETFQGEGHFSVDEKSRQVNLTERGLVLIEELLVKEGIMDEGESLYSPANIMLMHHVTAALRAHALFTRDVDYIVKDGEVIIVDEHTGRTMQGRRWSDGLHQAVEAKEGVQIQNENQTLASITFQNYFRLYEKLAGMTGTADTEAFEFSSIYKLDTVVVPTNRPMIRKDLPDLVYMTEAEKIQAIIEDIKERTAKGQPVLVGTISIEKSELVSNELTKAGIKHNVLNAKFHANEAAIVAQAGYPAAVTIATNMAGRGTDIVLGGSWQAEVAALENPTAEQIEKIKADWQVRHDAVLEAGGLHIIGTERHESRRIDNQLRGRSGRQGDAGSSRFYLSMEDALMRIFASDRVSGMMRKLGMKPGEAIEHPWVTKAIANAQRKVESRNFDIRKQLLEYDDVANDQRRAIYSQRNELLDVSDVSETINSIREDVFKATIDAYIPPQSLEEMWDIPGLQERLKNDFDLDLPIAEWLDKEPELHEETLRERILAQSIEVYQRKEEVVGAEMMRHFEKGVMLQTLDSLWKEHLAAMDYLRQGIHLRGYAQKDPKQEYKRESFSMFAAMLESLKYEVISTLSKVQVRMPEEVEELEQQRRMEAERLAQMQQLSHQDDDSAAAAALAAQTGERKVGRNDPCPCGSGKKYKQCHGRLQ

Compound | Percent Effect [1] [%] | Percent Effect [2] [%] | Percent Effect [3] [%] | Percent Effect [4] [%] | Percent Effect (Trypanosoma cruzi) [%] | Percent Effect [5] [%] | Percent Effect [6] [%] | Percent Effect (Homo sapiens) [%] | Percent Effect [7] [%] | Percent Effect [8] [%] | Percent Effect [9] [%]
c1ccc2c(N3CCCC3Cn3cccn3)ncnc2c1 (stereo unspecified) | -2.93 | 21.6 | -4.33 | 6.84 | 2.88 | 2.77 | 10.2 | 50.9 | 6.93 | 28.1 | -8.26
O=C1NCCCCC1Sc1nnc(C2CC2)n1C1CC1 (stereo unspecified) | 1.19 | 11 | -3.07 | -9.6 | 3.72 | 8.64 | 18.5 | 23.5 | 5.38 | 15 | -13.5
CN(Cc1ccsc1)C(=O)c1cccc(S(=O)(=O)NC(C)(C)C)c1 | -1.82 | 23.4 | -6.77 | -1.29 | 3 | -3.56 | 12 | 18.1 | 6.8 | 12.2 | -7.59
CSc1ccsc1C(=O)N1CCN(CC(C)(C)O)CC1 | -4.54 | 8.86 | 0.454 | 1.08 | 1.13 | -4.95 | 4.29 | 3.01 | 4.17 | -25.3 | -14.7
O=C(CCc1ccccn1)N1CCc2cc(Cl)cc(Cl)c2C1 | -0.0645 | 7.79 | 5.1 | 1.57 | -9.34 | -17.9 | 15 | 47.7 | -1.07 | -3.7 | -2.98
O=C(Nc1cccc(OCc2cccc(F)c2)c1)C1COCCO1 (stereo unspecified) | -6.19 | -8 | 0.056 | 1.36 | -3.41 | -0.521 | 13.2 | 28 | -8.2 | -11.1 | -6.84
Cc1nc(COCc2cnc3n2CCN(C2CCC2)C3C)cs1 (stereo unspecified) | -2.77 | 5.33 | -2.96 | 12.2 | 5.21 | -57.2 | 10.8 | -7.58 | 3.12 | 7.5 | -6.66
CN1CCCc2cc(CNC(=O)c3ccncc3)ccc21 | -3.56 | 19 | 22.6 | -0.0483 | 1.54 | -1.94 | 21.4 | 28.5 | 2.08 | 17.7 | -25.8
Cc1cc(CN2CCOC(CN(C)C)C2)no1 (stereo unspecified) | -5.93 | 5.41 | -1.25 | 0.559 | -4.92 | 1.66 | -2.15 | 14.9 | 1.98 | 1.22 | 6.53
O=C(COc1cccc(Br)c1)N1CCOCC1c1ncon1 (stereo unspecified) | -1.32 | -2.7 | -2.58 | -3.06 | 6.13 | 1.6 | 1.44 | -26.1 | 1.48 | -1.24 | -4.52
CCc1c(C(=O)N2CCN(c3ncccn3)CC2)cnn1C(C)(C)C | -1.49 | 21.1 | -5.24 | 0.163 | 0.0934 | 1.44 | 13.3 | 9.72 | 4.43 | 18.5 | -8.38
